Values without a mark were called inactive. Active and inactive are the calls of the source.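 Rule for the calls: active = blocks over 60% of fluorescent estradiol binding at 10 µM; inactive = the rest.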
Each molecule was assayed against G-protein coupled estrogen receptor 1 (Homo sapiens) (UniProt Q99527) (assay: displacement of E2-Alexa633 from GPER – cell-based, Cos7 GPR30-GFP, flow cytometry, 10 µM, primary screen (AID 1212)). Settings: fluorescent estrogen competition, at 10 µM; active compounds read high.

Row | Structure (SMILES) | outcome | inhibition
1 | N=c1c[n+](CCc2ccc(O)cc2)[n-]o1 | inactive | 
2 | CCNCC1(c2ccc(OC)c(OC)c2)CCCC1 |  | 7%
3 | CC1(C)CC(CCNCc2ccc3c(c2)OCO3)(Cc2ccccc2)CCO1 (stereo not drawn) | inactive | 
4 | COc1cc2c(cc1OC)CC(C)(C)NC2 |  | 3%
5 | O=C1C2CCN(CC2)C1Cc1ccc(O)cc1 (stereo not drawn) | inactive | 
6 | COc1ccc(C2(CN)CCCC2)cc1OC | inactive | 
7 | COc1ccc2[nH]cc(CCN=C(N)N)c2c1 | inactive | 
8 | COc1ccc(C2(CN)CCCC2)cc1 |  | 10%

Source: PubChem BioAssay AID1212 (NMMLSC, 2008)
